Rows were chosen to be rich in hits. Some 9.4% of all compounds tested hit in one or more screens of this group.
NPC1 promoter act = NPC1 promoter activation | Potency, µM (titrated, usually from 9.22 µM), for inactives: top-dose activation, actives largely listed as activators | 320,000 tested, 2.4% active | Huh7 NPC1 promoter luciferase reporter, 24 h; also: % of control where 0% means no effect; nearly all actives have a fitted effect of over 60% in size
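Luciferase expression driven by the NPC1 promoter was measured in stably transfected Huh7 cells after a 24 h compound incubation, using a luciferase reagent and a luminescence read.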
FLuc counter = counter-screen for miR-21 project: firefly luciferase inhibitors or activators | purified FLuc, Km substrates, luminescence inhibition | Potency, µM (top dose mostly 57.5 µM), for the others: at the highest dose activity change, negative = inhibition, usual class: inhibitors | 360,000 tested, 6.9% active | AID 588342;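 also: plate controls were vehicle for no effect and reference inhibitor for full effect; nearly all actives have a fitted effect of over 55% in size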
Target sequence (P08659 whole entry, looked up): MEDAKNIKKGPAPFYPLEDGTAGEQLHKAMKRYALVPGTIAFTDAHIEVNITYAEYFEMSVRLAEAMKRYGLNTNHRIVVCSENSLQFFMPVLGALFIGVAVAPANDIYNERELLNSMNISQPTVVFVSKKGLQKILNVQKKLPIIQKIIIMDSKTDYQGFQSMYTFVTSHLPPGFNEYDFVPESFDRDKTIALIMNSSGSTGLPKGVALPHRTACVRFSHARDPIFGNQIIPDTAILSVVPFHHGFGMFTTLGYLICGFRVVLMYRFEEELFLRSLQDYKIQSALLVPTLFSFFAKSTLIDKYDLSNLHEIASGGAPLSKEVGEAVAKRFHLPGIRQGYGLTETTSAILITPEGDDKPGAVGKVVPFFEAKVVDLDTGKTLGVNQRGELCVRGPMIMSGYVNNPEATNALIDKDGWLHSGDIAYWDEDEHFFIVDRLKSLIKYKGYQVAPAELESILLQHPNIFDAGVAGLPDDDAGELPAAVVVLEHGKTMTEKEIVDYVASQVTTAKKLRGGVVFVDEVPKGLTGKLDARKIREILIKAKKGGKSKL
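Biochemical qHTS of compounds, final roughly 60 µM downward over six points, against 10 nM purified firefly luciferase using Km concentrations of substrates (10 uM D-luciferin, 10 uM ATP) in Tris acetate pH 7.5 buffer; luminescence output.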
ELG1 genotoxic = inducers of genotoxicity in HEK293T ELG1-luciferase cells; HEK293T ELG1-luciferase reporter, luminescence, 16 h; Potency, µM (top dose mostly 46 µM), without a hit: at the highest dose activity change, positive = activation, most hits filed as activators; 330,000 tested, 1.3% active; also: % of control where 0% means no effect; nearly all actives have a fitted effect of over 60% in size
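Genotoxic stress is detected as increased luminescence from luciferase-tagged ELG1 in HEK293T cells, measured with ONE-Glo after a 16 hr treatment at 37 °C.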
SMN2 splice enh = enhancers of SMN2 splice variant expression; Potency, µM (doses to about 46.1 µM), inactives show at the top dose activity change, positive = activation, most hits filed as activators; AID 1458; 210,000 tested, 2.8% active; HEK293 SMN2-luciferase splicing reporter, luminescence, 30-36 h; also: % of control where 0% means no effect; nearly all actives have a fitted effect of over 55% in size
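qHTS luciferase splicing reporter: luminescence rises when SMN2 exon 7 is included in transfected HEK293 cells. Compound exposure lasted 30-36 h at 37C, with 4.5 mM final sodium butyrate as control, followed by a ONE-Glo read.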
Rab9 promoter act = activators of Rab9 promoter | Potency, µM (top dose mostly 9.22 µM), for the others: at the top dose activation, negative = inhibition, most hits filed as activators | Huh7 Rab9 promoter-luciferase reporter, luminescence, 24 h | 320,000 tested, 2.8% active; also: % of control where 0% means no effect; nearly all actives have a fitted effect of over 60% in size
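Promoter activation is measured as luciferase luminescence in Huh7 cells stably transfected with a Rab9 promoter–luciferase construct, following 24 h compound exposure at 37 °C and 10 min reagent incubation at ambient temperature.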
ELG1 repair inh = inhibitors of ELG1-dependent DNA repair in HEK293T cells; 330,000 tested, 2.3% active; HEK293T ELG1-luciferase reporter, luminescence, 16 h; DNA damage induced by 5-fluorouridine; AID 504467; Potency, µM (doses to about 46.1 µM), for inactives: at the top dose activity change, negative = inhibition, usual class: inhibitors; also: % is scaled to controls: 0 for no effect and ±100 for the full control effect; nearly all actives have a fitted effect of over 55% in size
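DMSO vehicle served as the neutral condition. Each well held 2,000 cells given 5-fluorouridine plus compound; after 16 hr at 37 °C/5% CO2, ONE-Glo was added and luciferase measured 30 min later.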
An asterisk follows results filed as active; ? = inconclusive; / = no result given. Calls follow the shape of the dose curve; as a rule, active = well fitted curve in the direction sought with a large enough effect; inconclusive = small, poorly fitted or top-dose-only effect, or another doubt; inactive = no such curve, though single readings can be large; an effect the other way counts as inactive or inconclusive. Potency is read from the fitted curve at half-maximal effect.

SMILES | NPC1 promoter act | FLuc counter | ELG1 genotoxic | SMN2 splice enh | Rab9 promoter act | ELG1 repair inh
CCOc1ccc(OCc2ccc(C(=O)N3CCCC(C)C3)cc2)cc1 (configuration not stated) | 4µM* | 13µM* | ? | 10µM* | 2µM* | ?
COc1cccc([C@@H]2Oc3ccc(Br)cc3C(=O)[C@H]2OC(=O)Nc2ccc(OC(F)F)cc2)c1 | / | / | / | 17% | / | /
O=C(c1cc(-c2ccncc2)nc2ccccc12)N1CCN(c2ccccc2O)CC1 | -5% | ? | -17% | / | 0% | ?
NC(=O)CSc1nc2c(oc3ccccc32)c(=O)n1-c1ccccc1F | / | 3% | / | -3% | / | /
CCOC(=O)c1ccc(-c2ccc(/C=N/NC(=O)c3cncc(Br)c3)o2)cc1 | 1.3µM* | 2% | ? | / | 0.71µM* | ?
CCc1nnc(NC(=O)c2cc(-c3ccc(C)o3)nc3ccccc23)s1 | -1% | 11µM* | -1% | / | 2% | -26%
COc1cccc(NC(=O)n2ncc3c(C)cccc32)c1 | 0.089µM* | 0.17µM* | 1.6µM* | / | 0.32µM* | ?
O=C(N/N=C/c1sc2ccccc2c1O)c1ccccc1 | -27% | 17µM* | ? | -107% | -30% | ?
CN(C)S(=O)(=O)c1cccc(NC(=O)c2c[nH]c3ccccc23)c1 | 15% | 21µM* | -12% | / | 17% | 6%
O=C(CSc1cn(CCNC(=O)c2cccc(C(F)(F)F)c2)c2ccccc12)Nc1ccc2c(c1)OCCO2 | / | -17% | / | -40% | / | /
COc1ccc2c(COC(=O)c3n[nH]c4ccccc34)cc(=O)oc2c1 | 3.2µM* | 3µM* | ? | 20µM* | 3.5µM* | ?
COc1ccccc1NC(=O)Nc1nc(CC(=O)N2CCN(c3ccccc3F)CC2)cs1 | -14% | ? | -13% | / | -9% | 16µM*
COc1cc(Cl)c(C)cc1Nc1nc2ccccc2c2nnc(C)n12 | / | -1% | / | / | / | /
COc1ccc(C)c2sc(N(Cc3cccnc3)C(=O)C3CCCCC3)nc12 | / | 2% | / | / | / | /
CC1(C)Cc2c(sc3nc(-c4cccs4)n(N)c(=O)c23)CO1 | ? | 6µM* | -15% | -9% | 2.8µM* | ?
Cc1c(OCc2ccc(C(=O)O)o2)ccc2c3c(c(=O)oc12)CCC3 | -1% | 19µM* | ? | 12% | 2% | ?
O=C(NCCc1csc(-c2cccnc2)n1)c1ccc(Br)o1 | -3% | -2% | -15% | -13% | -5% | 12µM*
Cc1nc2nc(NCc3ccc(Br)cc3)[nH]n2c(=O)c1Cc1ccccc1 | / | ? | / | 13% | / | /
Cc1ccc(C(O)c2nc3ccccc3n2C(C)C)cc1 (configuration not stated) | -2% | -3% | -1% | -7% | -3% | 2%
O=C1C=C(c2cccc3c2sc2ccccc23)C[C@@H](c2ccc(Cl)cc2)C1 | 1% | -3% | -4% | / | -3% | 4%
O=C(NC(=O)c1ccccc1)C1=C(N2CCCC2)COC1=O | 2.2µM* | ? | ? | / | 1.3µM* | ?
COc1ccc(S(=O)(=O)Nc2ccccc2C(=O)N2CCOCC2)cc1F | 9% | -1% | 0% | / | 4% | -7%
CCSc1nnc(-c2cccc(S(=O)(=O)N(CC)CC)c2)n1Cc1ccccc1 | -2% | 1% | -8% | -32% | -3% | 23µM*
CCCOc1ccc(CNC(=O)CN2C(=O)c3cccnc3Oc3ccc(C)cc32)cc1 | / | -11% | / | / | / | /
O=C(c1c(F)cccc1F)N1CCN(c2ccccc2F)CC1 | 1% | -1% | -3% | -14% | 2% | 0%
SMILES | NPC1 promoter act | FLuc counter | ELG1 genotoxic | SMN2 splice enh | Rab9 promoter act | ELG1 repair inh
CCN(CC)S(=O)(=O)c1ccc(N2CCOCC2)c(NC(=O)C23CC4CC(CC(Cl)(C4)C2)C3)c1 | -1% | 3% | -6% | -15% | -5% | 9.2µM*
Cc1ccc(NC(=O)C2=COCCO2)cc1S(=O)(=O)N1CCOCC1 | -8% | -4% | 2% | / | -1% | 5%
COc1ccc(-n2nc(C(=O)N3CCC(C)CC3)c3c4ccccc4n(C)c3c2=O)cc1Cl | / | -1% | / | 7% | / | /
Cc1cnc(NC(=O)COc2ccc3c(c2)CCC3)s1 | 0.56µM* | 1.2µM* | 0.65µM* | / | ? | ?
CC(=O)c1sc(NC(=O)c2cc(S(=O)(=O)N3CCOCC3)ccc2F)nc1C | 0% | / | 0% | / | -8% | ?
CCCn1c(-c2cc(OC)c(OC)c(OC)c2)nc2nc3ccccc3nc21 | -8% | 2% | -2% | ? | 1% | 16µM*
Cc1ccc(NC(=O)Cc2noc3ccccc23)nc1 | 15% | ? | 5% | 25% | -3% | ?
O=C(COC(=O)c1cccc(S(=O)(=O)NCc2ccccc2)c1)c1ccc2c(c1)OCCO2 | -2% | 1.3µM* | -4% | -15% | -3% | ?
C[C@H]1COC(=O)[C@H](Cc2ccc(F)cc2)C/C=C\C[C@@H](CC(=O)N(CCO)Cc2ccccc2)C(=O)N1 | / | / | -3% | / | / | -17%
O=C(CCCCCNC(=O)N1CCn2c1nc1ccccc12)NCc1ccccc1Cl | -7% | 15µM* | -3% | / | 0% | -28%
Cc1csc(NC(=O)c2cccn2C)n1 | 3.5µM* | 8.5µM* | ? | 16µM* | 2.2µM* | ?
Cc1cc(N=Nc2ccc(C)c(N=Nc3cc(C)c(N)cc3N)c2)c(N)cc1N | 2.8µM* | 0.54µM* | 2.3µM* | / | 2.8µM* | ?
COc1ccc(-c2cc3c(=O)n(CC(=O)N4CCN(C)CC4)ncn3n2)cc1 | ? | 2.4µM* | ? | / | 5µM* | ?
Clc1ccc(-n2nnc(-c3cccnc3Cl)n2)cn1 | ? | 13µM* | ? | / | ? | ?
C=CCNc1nc(N)c(C(=O)Nc2cc(C)on2)s1 | ? | 17µM* | 16% | 11µM* | ? | ?
CCOC(=O)C1CCCN(C(=O)c2sc3nc4n(c(=O)c3c2C)CCC4)C1 (configuration not stated) | 0% | 4% | -1% | / | -2% | 12%
CCOC(=O)c1ccc(NC(=O)c2ccc3c(c2)C(=O)N(CC2CCCO2)C3=O)cc1 (configuration not stated) | 1% | -11% | -8% | / | -2% | 1%
O=C(Cc1cccc2ccccc12)Nc1ccccc1C(=O)O | 13% | 27µM* | ? | ? | 4% | ?

Screening data (PubChem)
